# Source: PubChem (National Center for Advancing Translational Sciences (NCATS))
# KAT2A inh = blocks human GCN5L2 histone acetyltransferase; GCN5L2 HAT assay, ThioGlo1 CoA-SH fluorescence; Potency, µM (doses to about 58.9 µM), for the others: top-dose activity change, negative = inhibition, hits mostly inhibitors; 390,000 compounds, 0.21% hits
# Target sequence (Q92830 whole entry, looked up): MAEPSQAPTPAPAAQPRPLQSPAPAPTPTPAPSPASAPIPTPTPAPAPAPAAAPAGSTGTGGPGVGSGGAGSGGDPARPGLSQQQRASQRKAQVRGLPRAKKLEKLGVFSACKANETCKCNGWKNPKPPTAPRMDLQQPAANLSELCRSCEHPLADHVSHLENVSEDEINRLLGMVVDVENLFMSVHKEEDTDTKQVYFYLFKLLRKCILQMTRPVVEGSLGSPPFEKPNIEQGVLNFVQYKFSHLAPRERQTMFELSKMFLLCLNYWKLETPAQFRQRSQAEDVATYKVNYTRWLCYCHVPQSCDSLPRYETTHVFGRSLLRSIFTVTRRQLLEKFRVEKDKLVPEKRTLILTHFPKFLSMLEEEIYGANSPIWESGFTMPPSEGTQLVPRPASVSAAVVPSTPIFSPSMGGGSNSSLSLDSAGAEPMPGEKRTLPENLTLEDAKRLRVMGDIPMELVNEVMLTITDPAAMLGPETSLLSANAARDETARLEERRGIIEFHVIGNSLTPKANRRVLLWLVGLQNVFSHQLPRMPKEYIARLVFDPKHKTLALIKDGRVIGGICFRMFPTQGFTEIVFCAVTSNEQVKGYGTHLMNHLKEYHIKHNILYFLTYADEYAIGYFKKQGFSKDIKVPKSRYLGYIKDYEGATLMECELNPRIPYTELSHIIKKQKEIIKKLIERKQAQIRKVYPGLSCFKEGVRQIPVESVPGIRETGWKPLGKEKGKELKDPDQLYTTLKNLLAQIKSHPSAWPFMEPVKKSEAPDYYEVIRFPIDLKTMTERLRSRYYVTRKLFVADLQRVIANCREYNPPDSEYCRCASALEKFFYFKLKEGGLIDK
#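 Fluorescence readout, Ex340nm/Em540nm: ThioGlo1 (50uM final) reacts with free CoA thiol released as 20nM GCN5L2 acetylates H3(1-25) peptide (75uM) using acetyl-CoA (70uM). Compound and enzyme sat 15 min beforehand; 20 min room-temperature reaction.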
# GLS inhibitor = glutaminase GLS (human) inhibition; O94925; 410,000 compounds, 0.21% hits; AID 624170; GLS enzymatic activity, qHTS titration; Potency, µM (top dose mostly 45.5 µM), without a hit: at the top dose activity change, negative = inhibition, actives largely listed as inhibitors
#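 Assay buffer: 45 mM KH2PO4 pH 8.2, 0.02% Tween-20. hKGA acts on L-glutamine (1 mM solution added); product glutamate is reported by an oxidase/peroxidase Amplex Red coupling, with fluorescence taken at baseline and 30 min.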
# Sfp PPTase inh = blocks B. subtilis Sfp PPTase activity | Potency, µM, inactives show largest response in the series, negative = inhibition, hits mostly inhibitors | 310,000 compounds, 3.5% hits | Biochemical Sfp PPTase activity, qHTS | AID 1490;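 further: the enzyme is Sfp with the accession as filed and its product quenches rhodamine fluorescence; 0% = enzyme reaction without inhibitor and -100% = no enzyme wells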
#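 Step 1, compound plus 15 nM Sfp-PPTase, 15 min, room temperature. Step 2, add rhodamine-CoA (5 uM) and BHQ-2-YbbR (12.5 uM). Step 3, read 525/598 nm fluorescence at 0 and 30 min.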
# VDR inhibitor = blocks the human vitamin D receptor; VDR-SRC2-3 peptide fluorescence polarization, 2 h; P11473; Potency, µM, without a hit: max response, negative = inhibition, most hits filed as inhibitors; 400,000 compounds, 0.93% hits
#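 Two reagent solutions held at 4 deg C in the dark were dispensed, compounds pinned at 23 nl, and the mixture incubated 2 h at room temperature. Read-out: fluorescence polarization of VDR–SRC2-3 peptide binding.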
# TrxR1 substrate = rat thioredoxin reductase 1 substrate activity; O89049; purified TrxR1 substrate turnover, NADPH consumption readout; Potency, µM (series often up to 114 µM), inactives show at the highest dose activity change, negative = substrate turnover; 390,000 compounds, 0.01% hits; AID 588456; further: nearly all actives have a fitted effect of over 50% in size
#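 Rat TrxR1, dispensed at 90 nM, was prereduced with 400 uM NADPH (final) for 5 min at ~22 deg C, then incubated with compound 15 min before 400 uM selenite. A first-read NADPH fluorescence drop versus no-compound background flagged substrates.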
# TrxR1 inh = blocks rat thioredoxin reductase 1 | recombinant rTrxR1, NADPH fluorescence consumption, selenite substrate | Potency, µM (top dose mostly 114 µM), for inactives: at the highest dose activity change, negative = inhibition, actives largely listed as inhibitors | 390,000 compounds, 1% hits; further: nearly all actives have a fitted effect of over 65% in size
#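 Rat TrxR1 (90 nM in the dispensed reagent) was pre-reduced with 400 uM NADPH for 5 min at room temperature, then incubated with compound for 15 min. After 400 uM selenite was added, NADPH fluorescence (Ex 340/Em 450 nm) was followed for 8 min.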
# * = called active by the depositor; ? = inconclusive; . = no result given; [ ] = another dose, or the depositor's remark. Shown are actives, neighbours in structure and some others; about 3.8% of the full set was active somewhere. The call rests on the fitted dose curve; in most records, active means well fitted curve in the direction sought with a large enough effect; inconclusive means small, poorly fitted or top-dose-only effect, or another doubt; inactive means no such curve, though single readings can be large; an effect the other way counts as inactive or inconclusive. Unless noted, on the % scale 0 is the no-effect control and ±100 the full control effect; potency means the concentration at half of the fitted maximal effect.
SMILES,KAT2A inh,GLS inhibitor,Sfp PPTase inh,VDR inhibitor,TrxR1 substrate,TrxR1 inh
Cc1cc(C=C2C(=O)CCCC2=O)c(C)n1-c1ccccc1,-18.6%,?,2.9%,-11.6%,-4.0%,-32.5%
CC(=O)N(CCC(c1ccccc1)c1ccco1)Cc1cccs1 (stereo not drawn),?,-2.7%,14.7%,?,-0.7%,25.1µM*
COCCCNC(=O)C1C2C=CC3(CN(Cc4ccc(C)cc4)C(=O)C13)O2 (stereo not drawn),-7.3%,-2.3%,17.3%,-4.8%,11.1%,9.7%
CCN(CC)CCNC(=O)C1c2cc(OC)c(OC)cc2C(=O)N2CCc3ccccc3C12 (stereo not drawn),-1.4%,9.0%,17.0%,2.0%,1.9%,35.5µM*
N#CC1=C2SCN(C3CCCCC3)CN2C(=O)CC1c1ccc(Cl)cc1 (stereo not drawn),?,-7.8%,.,22.4µM*,-3.7%,-13.9%
COc1ccc(N2Cc3ccccc3C2=O)cc1,-17.2%,181.4%,11.9%,-12.1%,-5.6%,3.6%[57.1 µM]
CCOc1cc(C=O)c(Br)cc1OC1CCCC1,-10.1%,-5.8%,3.2%,-10.4%,-5.7%,-2.3%
CCCn1c(N/N=C(C)\C=C\c2ccccc2)nc2c1c(=O)[nH]c(=O)n2C,2.2%,.,39.8µM*,.,.,.
CCOC(=O)c1ccc(N2CSC3=C(C#N)C(c4ccc(OC)cc4OC)CC(=O)N3C2)cc1 (stereo not drawn),?,1.4%,20µM*,-16.0%,-2.6%[57.1 µM],2.0%[57.1 µM]
COc1cc(C/C=C/c2ccccc2)c(OC)cc1O,9.4%,.,-40.1%,50.1µM*,.,.
COc1ccc(C2(c3ccc(OC)cc3)NC(=O)N(CC(=O)NC(C)C)C2=O)cc1,1.8%,5.3%,17.4%,-15.3%,-1.0%[57.1 µM],-0.8%[57.1 µM]
COc1ccc(/C=N/Nc2cc(=O)n(C)c(=O)n2C)cc1OC,-12.0%,19.4%,89.1µM*,?,-10.3%,-21.3%
CC1CCc2sc(NC(=S)NC(=O)c3ccccc3)c(C#N)c2C1 (stereo not drawn),-2.6%,-1.7%,?,?,-4.5%,-0.1%[57.1 µM]
Cc1cc(F)ccc1S(=O)(=O)N(C(=O)c1ccncc1)c1ccc(OC(=O)c2ccncc2)cc1,-1.7%,16.3%,8.1%,?,4.4%[57.1 µM],0.8%[57.1 µM]
COc1cccc(-n2c(=O)c3c4c(sc3n(Cc3ccccc3C#N)c2=O)CCCC4)c1,-6.8%,-6.0%,.,-2.9%,1.5%,18.3%
CC1Cc2ccccc2N1Cc1nc2scc(-c3cccs3)c2c(=O)[nH]1 (stereo not drawn),-1.1%,-2.4%,6.9%,-2.7%,-5.9%,-19.8%
CN1CCN(S(=O)(=O)c2ccc(N3CCN(c4ccc(O)cc4)CC3)c([N+](=O)[O-])c2)CC1,4.0%,8.91µM*,.,-7.5%,-12.0%,?
CCNC(=S)N/N=C(\C)c1ccc(N2CCOCC2)cc1,-4.3%,13.8%,-2.3%,-1.3%,-4.8%,-15.9%
Cc1nc2sc(C(c3ccco3)N3CCN(c4ccc(F)cc4)CC3)c(O)n2n1 (stereo not drawn),-12.1%,19.1%,44.7µM*,-7.3%,1.3%[57.1 µM],2.3%[57.1 µM]
Cc1c([N+](=O)[O-])cc(N2C(=O)C=CC2=O)cc1[N+](=O)[O-],.,-19.1%,.,-7.3%,3.5%[57.1 µM],3.16µM*
CCOC(=O)c1c(NC(=O)c2noc(C)c2[N+](=O)[O-])sc(C(C)=O)c1C,-18.1%,-2.0%,-20.8%,-13.4%,-5.3%,?
O=C1NC[C@H](Cc2ccccc2)N(C[C@@H]2CCCN2C[C@H](Cc2ccc(O)cc2)N2C[C@H](Cc3ccc(O)cc3)N(CC3CCCCC3)C(=O)C2=O)C1=O,.,37.4%,.,.,.,.
O=C(CNC(=O)c1ccco1)OCc1ccc(C(=O)c2ccccc2)cc1,0.6%,2.4%,10.9%,-12.0%,8.0%[57.1 µM],8.6%[57.1 µM]
NS(=O)(=O)c1ccc(NC(=S)NC2CCCCCC2)cc1,-2.5%,1.3%,25.1µM*,-12.0%,-4.9%,15.8µM*
Cc1ccc2c(c1)c(C1=NC(=S)NC1=O)c(O)n2C,-4.7%,1.0%,39.8µM*,4.4%,3.8%[57.1 µM],9.2%[57.1 µM]
COc1cccc(NC(=O)CN(C)CC(=O)NCc2ccc(F)cc2)c1,1.6%,0.6%,.,5.3%,7.7%[57.1 µM],6.6%[2.29 µM]
CN(C)Cc1cc(O)c(CN(C)C)cc1O,-9.2%,14.1µM*,25.1µM*,?,-14.2%,14.1µM*
